# ChEMBL document CHEMBL1961873, “Compounds: GSK PKIS; Assays: Nanosyn kinase panel” (2012)
# How the values were obtained:
# [1] = target: Sphingosine kinase 1 (Homo sapiens) (UniProt Q9NYA1); conditions: at 1 µM;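 also: mean SPHK1 inhibition value reported from the GSK PKIS kinase panel screen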
# [2] = target: T1, Sphingosine kinase 2 (Homo sapiens) (UniProt Q9NRA0); conditions: at 0.1 µM
# T1 sequence (whole entry): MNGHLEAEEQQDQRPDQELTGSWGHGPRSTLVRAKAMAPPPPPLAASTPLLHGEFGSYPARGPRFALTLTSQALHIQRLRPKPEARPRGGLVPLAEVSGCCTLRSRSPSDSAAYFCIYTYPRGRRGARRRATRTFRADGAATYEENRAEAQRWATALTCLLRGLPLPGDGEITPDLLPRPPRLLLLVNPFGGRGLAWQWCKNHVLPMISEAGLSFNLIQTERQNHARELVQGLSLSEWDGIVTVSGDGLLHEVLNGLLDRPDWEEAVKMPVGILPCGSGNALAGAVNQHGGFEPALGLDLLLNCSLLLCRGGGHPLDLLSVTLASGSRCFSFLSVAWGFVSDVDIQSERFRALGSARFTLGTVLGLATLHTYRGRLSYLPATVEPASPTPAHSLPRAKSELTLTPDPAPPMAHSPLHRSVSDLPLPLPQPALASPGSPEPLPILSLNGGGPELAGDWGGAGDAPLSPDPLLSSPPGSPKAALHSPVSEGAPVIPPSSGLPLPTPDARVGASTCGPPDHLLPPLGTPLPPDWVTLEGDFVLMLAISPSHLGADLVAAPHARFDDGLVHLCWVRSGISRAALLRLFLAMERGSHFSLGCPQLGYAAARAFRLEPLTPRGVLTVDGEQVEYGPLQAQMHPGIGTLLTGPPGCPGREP
# [3] = target: T1, Sphingosine kinase 2 (Homo sapiens); conditions: at 1 µM
# [4] = target: Casein kinase II subunit alpha (Homo sapiens) (UniProt P68400); conditions: at 0.1 µM
# Casein kinase II subunit alpha (Homo sapiens), sequence (P68400 whole entry, looked up): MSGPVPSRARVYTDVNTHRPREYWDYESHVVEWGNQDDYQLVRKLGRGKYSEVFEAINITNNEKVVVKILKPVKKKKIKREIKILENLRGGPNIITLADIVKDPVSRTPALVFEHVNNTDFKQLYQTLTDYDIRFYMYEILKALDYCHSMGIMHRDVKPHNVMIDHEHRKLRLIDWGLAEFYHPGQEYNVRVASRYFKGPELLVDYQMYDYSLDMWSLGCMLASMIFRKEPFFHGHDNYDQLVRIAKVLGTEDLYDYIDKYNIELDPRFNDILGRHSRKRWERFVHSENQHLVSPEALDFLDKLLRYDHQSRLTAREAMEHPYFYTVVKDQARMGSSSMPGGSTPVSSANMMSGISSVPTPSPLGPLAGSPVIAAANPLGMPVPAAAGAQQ
# [5] = target: Casein kinase II subunit alpha (Homo sapiens) (UniProt P68400); conditions: at 1 µM
# [6] = target: T2, Inhibitor of nuclear factor kappa-B kinase subunit alpha (Homo sapiens) (UniProt O15111); conditions: at 0.1 µM
# T2 sequence (whole entry): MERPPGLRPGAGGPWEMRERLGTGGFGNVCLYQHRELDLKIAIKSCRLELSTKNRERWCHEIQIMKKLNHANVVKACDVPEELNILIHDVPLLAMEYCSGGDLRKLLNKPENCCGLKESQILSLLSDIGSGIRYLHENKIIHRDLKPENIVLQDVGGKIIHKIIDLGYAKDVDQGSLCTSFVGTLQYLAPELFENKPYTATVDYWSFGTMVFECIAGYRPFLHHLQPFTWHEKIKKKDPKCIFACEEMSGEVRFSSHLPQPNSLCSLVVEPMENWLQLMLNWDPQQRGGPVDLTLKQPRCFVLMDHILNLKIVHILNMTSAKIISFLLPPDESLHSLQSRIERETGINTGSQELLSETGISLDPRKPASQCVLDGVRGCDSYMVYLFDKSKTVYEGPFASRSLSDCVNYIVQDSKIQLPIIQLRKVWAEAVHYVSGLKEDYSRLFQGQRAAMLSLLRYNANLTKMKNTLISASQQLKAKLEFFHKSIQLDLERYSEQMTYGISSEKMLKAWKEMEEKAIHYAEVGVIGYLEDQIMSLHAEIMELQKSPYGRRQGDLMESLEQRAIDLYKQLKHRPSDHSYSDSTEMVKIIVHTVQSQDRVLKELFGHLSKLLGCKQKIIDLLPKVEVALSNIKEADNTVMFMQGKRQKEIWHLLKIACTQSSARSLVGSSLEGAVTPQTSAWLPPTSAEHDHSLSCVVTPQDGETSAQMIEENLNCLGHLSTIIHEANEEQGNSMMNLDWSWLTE
# [7] = target: T2, Inhibitor of nuclear factor kappa-B kinase subunit alpha (Homo sapiens); conditions: at 1 µM
# [8] = target: T3, Inhibitor of nuclear factor kappa-B kinase subunit beta (Homo sapiens) (UniProt O14920); conditions: at 0.1 µM
# T3 sequence (whole entry): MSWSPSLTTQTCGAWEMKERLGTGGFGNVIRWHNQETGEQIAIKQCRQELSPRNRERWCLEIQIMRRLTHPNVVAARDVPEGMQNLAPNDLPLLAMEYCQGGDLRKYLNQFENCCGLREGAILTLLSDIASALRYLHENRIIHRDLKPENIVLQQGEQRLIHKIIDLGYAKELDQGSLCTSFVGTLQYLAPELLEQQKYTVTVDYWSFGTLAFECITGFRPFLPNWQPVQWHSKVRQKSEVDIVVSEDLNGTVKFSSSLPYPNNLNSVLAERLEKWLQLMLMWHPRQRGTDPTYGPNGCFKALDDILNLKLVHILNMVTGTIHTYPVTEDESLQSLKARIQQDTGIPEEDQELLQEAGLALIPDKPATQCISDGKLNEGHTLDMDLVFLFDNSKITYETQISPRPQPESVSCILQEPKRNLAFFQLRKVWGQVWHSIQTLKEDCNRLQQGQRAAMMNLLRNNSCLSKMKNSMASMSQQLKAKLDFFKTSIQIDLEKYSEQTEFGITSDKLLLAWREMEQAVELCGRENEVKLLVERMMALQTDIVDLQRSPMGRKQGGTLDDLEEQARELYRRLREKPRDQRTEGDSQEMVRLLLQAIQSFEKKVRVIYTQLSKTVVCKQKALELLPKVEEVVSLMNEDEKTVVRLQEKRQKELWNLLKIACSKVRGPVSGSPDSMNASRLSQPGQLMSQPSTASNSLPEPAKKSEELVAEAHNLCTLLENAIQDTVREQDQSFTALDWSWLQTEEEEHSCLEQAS
# [9] = target: T3, Inhibitor of nuclear factor kappa-B kinase subunit beta (Homo sapiens); conditions: at 1 µM
# [10] = target: T4, Inhibitor of nuclear factor kappa-B kinase subunit epsilon (Homo sapiens) (UniProt Q14164); conditions: at 0.1 µM
# T4 sequence (whole entry): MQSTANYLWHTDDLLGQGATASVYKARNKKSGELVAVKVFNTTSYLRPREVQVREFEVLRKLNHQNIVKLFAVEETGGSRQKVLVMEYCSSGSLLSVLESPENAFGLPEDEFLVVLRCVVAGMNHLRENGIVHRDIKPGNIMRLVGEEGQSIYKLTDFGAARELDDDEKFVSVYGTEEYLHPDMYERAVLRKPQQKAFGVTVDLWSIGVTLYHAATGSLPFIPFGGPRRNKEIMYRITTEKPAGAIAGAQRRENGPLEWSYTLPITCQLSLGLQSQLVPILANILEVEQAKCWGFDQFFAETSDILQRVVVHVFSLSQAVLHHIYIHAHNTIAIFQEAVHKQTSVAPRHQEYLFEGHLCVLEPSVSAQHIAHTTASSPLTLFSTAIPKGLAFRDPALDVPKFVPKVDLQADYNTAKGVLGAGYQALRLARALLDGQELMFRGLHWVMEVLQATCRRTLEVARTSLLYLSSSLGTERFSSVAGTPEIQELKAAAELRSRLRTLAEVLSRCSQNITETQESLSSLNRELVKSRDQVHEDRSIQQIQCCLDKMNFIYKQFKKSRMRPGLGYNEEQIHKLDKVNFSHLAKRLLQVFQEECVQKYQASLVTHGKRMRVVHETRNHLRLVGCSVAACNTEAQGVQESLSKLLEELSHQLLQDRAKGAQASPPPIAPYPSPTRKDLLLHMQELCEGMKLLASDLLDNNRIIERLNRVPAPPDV
# [11] = target: T4, Inhibitor of nuclear factor kappa-B kinase subunit epsilon (Homo sapiens); conditions: at 1 µM
# [12] = target: T5, Serine/threonine-protein kinase Nek1 (Homo sapiens) (UniProt Q96PY6); conditions: at 0.1 µM
# T5 sequence (whole entry): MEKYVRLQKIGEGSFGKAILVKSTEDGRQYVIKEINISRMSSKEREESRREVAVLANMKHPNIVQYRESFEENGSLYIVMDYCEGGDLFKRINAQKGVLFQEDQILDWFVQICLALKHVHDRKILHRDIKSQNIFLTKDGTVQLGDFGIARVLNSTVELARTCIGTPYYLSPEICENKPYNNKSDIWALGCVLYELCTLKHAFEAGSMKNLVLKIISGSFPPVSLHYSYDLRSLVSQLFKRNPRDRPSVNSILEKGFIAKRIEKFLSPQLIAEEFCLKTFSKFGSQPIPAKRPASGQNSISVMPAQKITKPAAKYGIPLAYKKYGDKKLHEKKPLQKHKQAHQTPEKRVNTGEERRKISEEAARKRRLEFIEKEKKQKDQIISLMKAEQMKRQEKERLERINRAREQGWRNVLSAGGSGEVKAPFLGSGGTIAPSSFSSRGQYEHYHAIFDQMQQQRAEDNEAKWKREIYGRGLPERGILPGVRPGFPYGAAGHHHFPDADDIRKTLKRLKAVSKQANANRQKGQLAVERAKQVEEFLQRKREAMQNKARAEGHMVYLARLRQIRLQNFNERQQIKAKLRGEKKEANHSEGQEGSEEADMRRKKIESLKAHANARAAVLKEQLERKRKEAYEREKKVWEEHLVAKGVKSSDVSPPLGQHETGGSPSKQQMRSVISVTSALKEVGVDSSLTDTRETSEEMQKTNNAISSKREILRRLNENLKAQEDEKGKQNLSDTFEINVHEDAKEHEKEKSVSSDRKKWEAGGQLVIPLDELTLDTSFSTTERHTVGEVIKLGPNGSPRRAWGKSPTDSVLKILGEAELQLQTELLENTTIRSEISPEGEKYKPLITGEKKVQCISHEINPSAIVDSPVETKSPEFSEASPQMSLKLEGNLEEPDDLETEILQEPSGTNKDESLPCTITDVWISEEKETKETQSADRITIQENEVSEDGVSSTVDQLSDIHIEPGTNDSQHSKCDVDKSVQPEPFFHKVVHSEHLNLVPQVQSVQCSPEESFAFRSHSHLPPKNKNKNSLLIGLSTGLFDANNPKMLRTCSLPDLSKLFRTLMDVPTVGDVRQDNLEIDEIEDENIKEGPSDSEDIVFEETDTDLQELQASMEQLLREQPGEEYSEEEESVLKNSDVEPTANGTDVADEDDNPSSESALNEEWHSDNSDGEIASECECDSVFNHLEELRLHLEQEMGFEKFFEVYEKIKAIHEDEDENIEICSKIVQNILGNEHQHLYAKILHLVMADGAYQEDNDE
# [13] = target: T5, Serine/threonine-protein kinase Nek1 (Homo sapiens); conditions: at 1 µM
# [14] = target: T6, Serine/threonine-protein kinase Nek2 (Homo sapiens) (UniProt P51955); conditions: at 0.1 µM
# T6 sequence (whole entry): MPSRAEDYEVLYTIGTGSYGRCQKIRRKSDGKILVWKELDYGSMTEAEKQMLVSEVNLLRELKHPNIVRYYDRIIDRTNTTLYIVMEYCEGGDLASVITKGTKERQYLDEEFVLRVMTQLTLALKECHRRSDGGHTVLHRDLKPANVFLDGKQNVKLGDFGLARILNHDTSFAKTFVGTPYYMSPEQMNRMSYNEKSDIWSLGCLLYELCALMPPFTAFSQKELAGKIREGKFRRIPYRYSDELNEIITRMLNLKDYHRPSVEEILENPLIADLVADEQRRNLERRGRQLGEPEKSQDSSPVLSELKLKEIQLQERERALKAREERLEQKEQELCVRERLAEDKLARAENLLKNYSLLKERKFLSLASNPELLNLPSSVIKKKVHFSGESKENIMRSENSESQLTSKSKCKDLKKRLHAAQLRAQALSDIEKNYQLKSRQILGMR
# [15] = target: T6, Serine/threonine-protein kinase Nek2 (Homo sapiens); conditions: at 1 µM
# [16] = target: Serine/threonine-protein kinase Nek6 (Homo sapiens) (UniProt Q9HC98); conditions: at 0.1 µM
# Serine/threonine-protein kinase Nek6 (Homo sapiens), sequence (Q9HC98 whole entry): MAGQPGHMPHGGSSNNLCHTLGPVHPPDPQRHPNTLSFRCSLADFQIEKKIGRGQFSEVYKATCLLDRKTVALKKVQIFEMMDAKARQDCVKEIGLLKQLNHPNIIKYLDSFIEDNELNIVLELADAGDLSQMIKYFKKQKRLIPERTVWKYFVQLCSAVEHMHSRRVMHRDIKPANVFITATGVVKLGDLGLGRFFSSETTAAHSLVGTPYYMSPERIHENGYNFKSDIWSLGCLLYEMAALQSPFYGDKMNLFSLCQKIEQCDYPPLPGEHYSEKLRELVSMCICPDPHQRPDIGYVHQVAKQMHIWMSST
# [17] = target: Serine/threonine-protein kinase Nek6 (Homo sapiens) (UniProt Q9HC98); conditions: at 1 µM
# [18] = target: Serine/threonine-protein kinase Nek7 (Homo sapiens) (UniProt Q8TDX7); conditions: at 0.1 µM
# Serine/threonine-protein kinase Nek7 (Homo sapiens), sequence (Q8TDX7 whole entry, looked up): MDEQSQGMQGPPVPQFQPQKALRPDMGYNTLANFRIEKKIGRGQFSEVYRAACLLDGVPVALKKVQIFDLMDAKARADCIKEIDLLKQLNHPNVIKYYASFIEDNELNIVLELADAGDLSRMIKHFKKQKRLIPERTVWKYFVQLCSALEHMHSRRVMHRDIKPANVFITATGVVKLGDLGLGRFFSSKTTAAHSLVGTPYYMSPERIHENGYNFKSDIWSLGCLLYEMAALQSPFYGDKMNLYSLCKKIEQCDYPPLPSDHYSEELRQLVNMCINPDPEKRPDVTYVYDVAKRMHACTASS
# [19] = target: Serine/threonine-protein kinase Nek7 (Homo sapiens) (UniProt Q8TDX7); conditions: at 1 µM
# [20] = target: T7, Serine/threonine-protein kinase Nek9 (Homo sapiens) (UniProt Q8TD19); conditions: at 0.1 µM;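 also: reported value is the mean percent inhibition of NEK9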
# T7 sequence (whole entry): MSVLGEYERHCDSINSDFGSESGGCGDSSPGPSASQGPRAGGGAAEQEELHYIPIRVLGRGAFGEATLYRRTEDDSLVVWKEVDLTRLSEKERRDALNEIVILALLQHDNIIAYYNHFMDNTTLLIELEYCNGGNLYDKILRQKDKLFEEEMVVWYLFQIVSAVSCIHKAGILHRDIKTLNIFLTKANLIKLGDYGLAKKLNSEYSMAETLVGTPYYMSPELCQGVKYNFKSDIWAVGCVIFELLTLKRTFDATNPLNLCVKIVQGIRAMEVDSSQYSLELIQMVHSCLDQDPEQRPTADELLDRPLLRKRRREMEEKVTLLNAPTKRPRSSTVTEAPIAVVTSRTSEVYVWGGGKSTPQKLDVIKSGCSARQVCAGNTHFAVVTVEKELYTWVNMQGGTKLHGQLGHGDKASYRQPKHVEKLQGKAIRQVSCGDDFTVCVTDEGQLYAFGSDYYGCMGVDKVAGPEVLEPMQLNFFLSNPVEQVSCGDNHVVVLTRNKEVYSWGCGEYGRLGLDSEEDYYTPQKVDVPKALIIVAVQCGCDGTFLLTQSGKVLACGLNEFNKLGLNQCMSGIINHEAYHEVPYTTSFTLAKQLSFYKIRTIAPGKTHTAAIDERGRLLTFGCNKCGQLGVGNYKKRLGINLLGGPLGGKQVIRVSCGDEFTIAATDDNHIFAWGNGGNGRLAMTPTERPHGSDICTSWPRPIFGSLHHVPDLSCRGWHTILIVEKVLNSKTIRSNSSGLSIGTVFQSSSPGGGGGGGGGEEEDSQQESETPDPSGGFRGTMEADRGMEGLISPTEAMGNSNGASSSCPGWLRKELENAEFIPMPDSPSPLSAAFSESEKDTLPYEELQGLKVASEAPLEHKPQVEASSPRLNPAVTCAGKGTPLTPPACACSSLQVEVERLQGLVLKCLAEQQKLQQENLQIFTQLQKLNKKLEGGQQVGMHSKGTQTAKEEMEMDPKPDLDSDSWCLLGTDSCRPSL
# Sphingosine kinase 1 (Homo sapiens), sequence (Q9NYA1 whole entry): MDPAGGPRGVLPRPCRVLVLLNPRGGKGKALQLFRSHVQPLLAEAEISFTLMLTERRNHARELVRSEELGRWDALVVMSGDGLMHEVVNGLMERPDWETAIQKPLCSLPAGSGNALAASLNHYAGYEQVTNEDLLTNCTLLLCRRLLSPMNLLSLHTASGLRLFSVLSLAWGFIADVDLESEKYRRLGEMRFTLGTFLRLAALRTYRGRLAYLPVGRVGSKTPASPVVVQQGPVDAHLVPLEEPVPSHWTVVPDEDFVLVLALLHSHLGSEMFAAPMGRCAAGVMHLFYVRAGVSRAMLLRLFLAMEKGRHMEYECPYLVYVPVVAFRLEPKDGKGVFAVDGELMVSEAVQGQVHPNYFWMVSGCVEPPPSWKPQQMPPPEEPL
structure (smiles),measurement,setting,value
COc1cccc(-n2cnc3c(N/N=C/c4ccncc4)ncnc32)c1,inhibition,[1],0.02%
same,inhibition,[2],0.58%
same,inhibition,[3],-0.25%
same,inhibition,[4],0.97%
same,inhibition,[5],10.8%
same,inhibition,[6],0.84%
same,inhibition,[7],-1.74%
same,inhibition,[8],1.12%
same,inhibition,[9],3.32%
same,inhibition,[10],3.81%
same,inhibition,[11],4.51%
same,inhibition,[12],0%
same,inhibition,[13],9.07%
same,inhibition,[14],-1.74%
same,inhibition,[15],-1.3%
same,inhibition,[16],2.37%
same,inhibition,[17],2.69%
same,inhibition,[18],-0.81%
same,inhibition,[19],-2.76%
same,inhibition,[20],0.98%
